KCNQ2 pot: enhances the rat KCNQ2 potassium channel; 0.54% of 310,000 active; CHO-K1 KCNQ2, FluxOR thallium flux fluorescence; active compounds read high; AID 2239; B-score at 10 µM;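 active = fluorescence ratio B-score at least 3 SD of library B-scores, with initial fluorescence B-score within 3 of them, cut at about 5.3 in these data; same plate scores as AID 2156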;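 note: B-score of peak minus minimum over baseline fluorescence ratio after K+ and Tl+ stimulus; positive B-score means potentiation of KCNQ2 with more thallium influx and brighter signal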
Target sequence (O88943 whole entry, looked up): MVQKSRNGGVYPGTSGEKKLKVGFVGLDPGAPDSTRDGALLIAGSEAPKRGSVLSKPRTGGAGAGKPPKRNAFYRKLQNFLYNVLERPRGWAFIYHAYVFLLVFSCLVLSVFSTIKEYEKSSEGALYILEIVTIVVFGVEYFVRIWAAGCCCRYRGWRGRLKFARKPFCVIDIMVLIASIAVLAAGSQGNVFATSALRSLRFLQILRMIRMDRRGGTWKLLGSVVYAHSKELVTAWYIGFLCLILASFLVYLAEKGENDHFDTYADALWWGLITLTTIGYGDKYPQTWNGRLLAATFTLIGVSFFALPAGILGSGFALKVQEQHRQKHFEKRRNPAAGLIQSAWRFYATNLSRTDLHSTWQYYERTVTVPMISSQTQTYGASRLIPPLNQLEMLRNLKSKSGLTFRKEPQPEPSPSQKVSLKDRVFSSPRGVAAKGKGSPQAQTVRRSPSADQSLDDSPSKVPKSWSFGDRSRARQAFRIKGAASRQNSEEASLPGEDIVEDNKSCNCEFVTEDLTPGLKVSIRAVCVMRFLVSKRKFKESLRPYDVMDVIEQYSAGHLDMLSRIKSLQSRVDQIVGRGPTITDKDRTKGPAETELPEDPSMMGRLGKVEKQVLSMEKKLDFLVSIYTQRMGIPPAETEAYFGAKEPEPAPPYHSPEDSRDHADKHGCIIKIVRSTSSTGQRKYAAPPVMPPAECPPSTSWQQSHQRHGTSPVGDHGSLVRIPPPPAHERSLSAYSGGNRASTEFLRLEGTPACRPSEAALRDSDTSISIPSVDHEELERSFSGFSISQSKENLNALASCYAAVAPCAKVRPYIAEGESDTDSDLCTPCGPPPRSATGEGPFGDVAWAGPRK
KCNQ2 block: KCNQ2 (rat) channel inhibition. O88943. CHO-K1 KCNQ2, FluxOR thallium flux, 20 min; active compounds read low. B-score at 10 µM. 1.1% of 310,000 active. AID 2156;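 active = fluorescence ratio B-score at most minus 3 library SDs, with starting brightness B-score within 2 library SDs, cut at about -5.5 in these data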
Starred values were filed as active, the others as inactive; i = inactive; . = not tested or not shown. A selection: hits, their analogues and other compounds. The true share with any hit is near 1.6%.

SMILES	KCNQ2 pot	KCNQ2 block
Cc1ccc(C)c(N2CCN(S(=O)(=O)c3c(C)[nH]c(C)c3C(=O)N3CCCCC3)CC2)c1	-6.7	-6.7*
COC(=O)C(Cc1ccc(O)cc1)N1Cc2ccccc2C1=O (configuration not stated)	.	i
COc1ccc2[nH]c3c(c2c1)CCN1C(=O)N([C@@H](C)C(=O)NCCc2ccc(F)cc2)C(=O)[C@]31C	-7	-7*
CC(=O)c1cccc(NC(=O)NCc2ccc3c(c2)OCO3)c1	2.1	i
COc1cc(/C=N/NC(=S)NC2CC3CC2C2C=CCC32)ccc1O (configuration not stated)	.	i
O=C(NCc1ccccc1)C1CCN(c2nc(-c3ccccc3)nc3c2CCC3)CC1	-5.8	-5.8*
Cc1cccc(C(=O)NC(=S)NNC(=O)c2cccs2)c1	8.2*	i
CN1CCN(S(=O)(=O)c2ccc(NS(=O)(=O)c3ccccc3)cc2)CC1	0.11	i
COc1cc(/C=N/NC(=O)c2cccc(S(=O)(=O)N3CCCC3)c2)cc(OC)c1O	.	i
Cc1ccc(S(=O)(=O)NC(CC(C)C)C(=O)Oc2ccc3c4c(c(=O)oc3c2)CCC4)cc1 (configuration not stated)	-7.9	-7.9*
COc1ccc(-c2nnc(Nc3nc4c(OC)cccc4s3)o2)cc1	5.5*	i
CC(C)OC(=O)C(C)(C)Oc1ccc(C(=O)c2ccc(Cl)cc2)cc1	-8.1	-8.1*
COc1cc(C(=O)NCCOc2ccc(F)cc2)c(Br)c(OC)c1OC	.	i
COCCN(C(=O)CNC(=O)c1ccco1)C(C(=O)NC1CCCC1)c1cccc(OC)c1 (configuration not stated)	.	i
CCOC(=O)c1c(C)c(C(=O)NCCc2ccccc2)c(C)n1C	.	i
COc1ccc(N(CC(=O)N2CCc3ccccc3C2)S(=O)(=O)c2ccccc2)cc1	.	i
CC(NCc1ccccc1)c1ccccc1O (configuration not stated)	.	i
COc1ccc(NC2=Nc3cccc4cccc2c34)cc1OC	.	i
Cc1ccc(NC(=O)CN2C(=O)NC3(CCCc4ccccc43)C2=O)c([N+](=O)[O-])c1 (configuration not stated)	.	i
O=S1(=O)C=C(Oc2ccc(F)cc2)c2ccccc21	0.45	i
O=C(CSc1nc2ccccc2nc1N1CCOCC1)N1CCN(c2ccccc2)CC1	0.21	i
O=C(Cc1cccs1)N1CCN(c2ccc(F)cc2)CC1	1.2	i
COc1cc(/C=C2\C(=O)ON=C2c2ccccc2)cc(Cl)c1O	2.9	i
CCCCc1ncc(CN2CCC(CC3CCCCO3)(C(=O)OCC)CC2)[nH]1 (configuration not stated)	0.83	i
Cc1ccc(-c2cc(C(=O)N3CCN(c4ccc(F)cc4)CC3)c3ccccc3n2)o1	-6	-6*
SMILES	KCNQ2 pot	KCNQ2 block
COc1ccccc1OCCCCCc1c(C)n[nH]c1C	.	i
O=C(Nc1cccc2c1CCCC2)c1ccccc1Cl	0.46	i
Cc1ccc(C(CNS(=O)(=O)c2ccc(F)cc2C)N2CCN(C)CC2)cc1 (configuration not stated)	0.57	i
O=[N+]([O-])c1ccc(N2CCC(=NOCc3ccc(Cl)cc3)CC2)cc1	-5.7	-5.7*
Cc1ccc(-c2nc3ccccc3c(C(=O)NCc3cccs3)c2C)cc1	-6.6	-6.6*
O=S(=O)(NC1CCCCC1N1CCC(O)CC1)c1ccccc1 (configuration not stated)	0.29	i
CCCN1CCN(C(=O)CS(=O)(=O)Cc2nc(-c3cccc(OC)c3)oc2C)CC1	.	i
COC(=O)CCSc1nc(N2CCOCC2)c2c(c1C#N)CC(C)(C)OC2	1.8	i
O=C(NNC(=O)c1ccc(O)c(Cl)c1)c1cccc(S(=O)(=O)N2CCOCC2)c1	0.92	i
CCOC(=O)c1c(-c2ccccc2)oc2ccc(OCC)cc12	.	i
O=C(O)C(Cc1c[nH]c2ccccc12)NS(=O)(=O)c1ccc(Cl)cc1 (configuration not stated)	-7.3	-7.3*
CCN(CC)CCN(C(=O)c1ccc2c(c1)CCCC2)c1nc2c(C)cccc2s1	-8.1	-8.1*
CC(C)(C)N(Cc1ccccc1)C(=O)c1cc2ccccc2o1	-5.9	-5.9*
CCN1CCCC1CNC(=O)c1ccc2c(c1)NC(=O)/C(=C\c1ccc(C)cc1)S2 (configuration not stated)	-7.6	-7.6*
COc1ccc(-c2nc(NC(=O)c3[nH]c(C)c(C(C)=O)c3C)sc2C)cc1	-6.5	-6.5*
Cc1ccc(S(=O)(=O)N2CCCCC2)cc1NC(=O)COC(=O)c1ccc2c(c1)OCO2	0.03	i
COc1cc(C(=O)O)nc(OC)n1	.	i
CN(C)c1ccc(N/C=C/C(=O)C(C)(C)C)cc1	.	i
CCc1nnc(NC(=O)CSc2nc3ccc(OC)cc3[nH]2)s1	0.36	i
COC(CNC(=O)C(=O)NCC1CCCN1S(=O)(=O)c1cccs1)OC (configuration not stated)	1.1	i
CC1=Nc2ccccc2N=C(NC(=O)CN2CCN(c3ccccc3)CC2)C1c1ccccc1 (configuration not stated)	-6.5	-6.5*

High-throughput results (PubChem BioAssay)
